This passage reports composite z-score and z-score results from PubChem BioAssay.

Test [1] concerns Wnt5a (protein binding on small-molecule microarray). The test can be described thus: Wnt5a binders on small-molecule microarray, primary screen, biophysical, 635/667 nm fluorescence (AID 1142).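 Further: fluorescence read at 667 nm with signal to noise per printed feature.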 The settings on record: 635 nm fluorescence, higher = more signal.
A short description of test [2]: cell viability in Huh7 cells, primary screen, cytotoxicity control for HCV replication inhibitor project, CellTiter-Glo luminescence, basal, 48 h (AID 1143).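 Further: Huh7 hepatoma cells carrying a hepatitis C replication reporter with no stimulus; test concentration not given here.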 The settings on record: Huh7 HCV replicon, higher = more signal, called active from +8 up or from −8 down. (In ATP-based viability assays light output follows the ATP content of the culture.)
Test [3] can be described thus: P. aeruginosa biofilm formation inhibitors, primary screen, PAO1 strain, BacTiter-Glo luminescence, LB-PBS (AID 1144). The settings on record: 12 h, higher = more signal.
The nature of test [4]: CREB reporter modulators without forskolin, primary screen, cell-based, PC12, CRE-LacZ reporter, unstimulated (AID 1145). The note with it: no forskolin, luminescence, 4.5 h, higher = more signal, called active from +8 up or from −8 down.
Test [5] is described as follows: CREB reporter modulators under forskolin, primary screen, cell-based, PC12, CRE-LacZ reporter, forskolin-stimulated (AID 1146).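 Further: PC12 cells with 6xCRE LacZ reporter stimulated by forskolin 10 µM; beta-galactosidase reporter signal reflecting CREB driven transcription.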 The settings on record: luminescence, 4.5 h, higher = more signal, called active from +8 up or from −8 down.
Test [6] concerns the target Streptavidin (Streptomyces avidinii) (UniProt P22629). The test can be described thus: streptavidin binders on small-molecule microarray, primary screen, artefact control for SMM compound annotation, biophysical, 635/667 nm fluorescence (AID 1147).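 Further: signal reflects streptavidin binding to arrayed compounds as a control protein.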 The settings on record: streptavidin binding, higher = more signal.
Test [7] can be described thus: small-molecule binders of probe aInhba, primary screen, biochemical, small-molecule microarray, 635/667 nm fluorescence (AID 1148).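 Further: score merges 667nm spot fluorescence with signal-to-noise for antibody binding to printed compounds.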 The settings on record: higher = more signal.
For test [8], the target named is Torsin-1A (Homo sapiens) (UniProt O14656). The experiment in a line: torsin A binders from cell lysate, primary screen, small-molecule microarray, wild-type, 635/667 nm (AID 1149). The note with it: COS7 hTOR1A-WT lysate, 635 nm fluorescence, higher = more signal.
Torsin-1A (Homo sapiens), sequence (O14656 whole entry, looked up): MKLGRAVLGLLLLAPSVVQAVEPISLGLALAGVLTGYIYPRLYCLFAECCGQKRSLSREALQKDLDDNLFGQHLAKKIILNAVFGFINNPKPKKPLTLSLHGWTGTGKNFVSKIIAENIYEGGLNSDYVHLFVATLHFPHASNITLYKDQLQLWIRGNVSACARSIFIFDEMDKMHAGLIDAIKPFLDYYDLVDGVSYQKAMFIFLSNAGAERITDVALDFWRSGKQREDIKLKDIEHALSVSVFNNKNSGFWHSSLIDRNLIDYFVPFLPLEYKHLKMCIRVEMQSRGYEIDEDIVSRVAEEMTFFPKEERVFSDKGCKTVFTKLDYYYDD
Test [9] shares this target. The experiment in a line: small-molecule binders of mutant TOR1A in lysate, primary screen, cell lysate, small-molecule microarray, COS7 lysate, 635/667 nm fluorescence (AID 1150).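 Further: score pools 667 nm emission and signal to noise measuring lysate protein binding.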 The note with it: COS7 hTOR1A mutant lysate, 635 nm fluorescence, higher = more signal.
The subject of test [10] is Sonic hedgehog protein (Shh). The test can be described thus: small-molecule binders of Shh protein, primary screen, biochemical, small-molecule microarray, 635/667 nm fluorescence (AID 1151).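 Further: Shh protein binding to compounds spotted on small-molecule microarray slides; score combines spot fluorescence intensity with signal-to-noise across triplicate slides.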 The settings on record: small-molecule microarray binding, 635 nm fluorescence; higher = more signal.
Test [11] can be described thus: E. coli DRC41 culture turbidity changes, primary screen, E. coli filamentation inducer project, strain DRC41, OD650, 48 h (AID 1152).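 Further: E. coli MC1000 strain DRC41 lacking acrAB efflux pump and sulA.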 The settings on record: E. coli DRC41 (acrAB sulA), higher = more signal, called active from +8 up or from −8 down.
Test [12] in a line: small-molecule binders of probe aLefty1, primary screen, biochemical, small-molecule microarray, 635/667 nm fluorescence (AID 1153).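 Further: score merges spot fluorescence with signal-to-noise ratio from the scanned slide images.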 The note with it: higher = more signal.
A short description of test [13]: PSAC antagonists in infected red cells, primary screen, cell-based, P. falciparum Indochina, OD700, 1 h (AID 1154). The note with it: P. falciparum Indochina infected RBC osmotic lysis, higher = more signal, called active from +8 up or from −8 down.
Test [14] is described as follows: PSAC antagonists in infected red cells, primary screen, cell-based, P. falciparum Indochina, OD700, 2 h (AID 1155).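 Further: lysis reports solute entry through the parasite surface anion channel PSAC; channel blockers reduce lysis of infected cells.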 The note with it: P. falciparum Indochina infected erythrocytes, osmotic lysis OD700; higher = more signal, called active from +8 up or from −8 down.
A short description of test [15]: osmotic lysis modulators in infected erythrocytes, primary screen, PSAC antagonist project, cell-based, P. falciparum Indochina, OD700, 3 h (AID 1156). The note with it: higher = more signal, called active from +8 up or from −8 down.
Test [16] in a line: PSAC antagonists in infected red cells, primary screen, cell-based, P. falciparum Indochina, OD700, 18 h (AID 1157). The note with it: P. falciparum Indochina infected erythrocytes, osmotic lysis OD700, 18 h; higher = more signal, called active from +8 up or from −8 down.
A short description of test [17]: modulators of S6 phosphorylation in cells, primary screen, cell-based, A549, cytoblot, luminescence, serum-stimulated (AID 1158).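 Further: serum-stimulated A549 lung adenocarcinoma cells; signal is phosphorylated S6 detected by cytoblot immunostaining with HRP secondary.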 The settings on record: A549 phospho-S6 cytoblot, 5 h, higher = more signal.
Test [18] addresses NADPH oxidase 2 (Homo sapiens) (UniProt P04839). The experiment in a line: NOX2-dependent H2O2 signal modulators, primary screen, NOX inhibitor project, cell-based, HEK293-NOX2, PMA-stimulated, Amplex Red fluorescence (AID 1159). Further: test concentration not given here. The settings on record: 45 min, higher = more signal, called active from +8 up or from −8 down.
In test [19] the target is NADPH oxidase 4 (Homo sapiens) (UniProt Q9NPH5). The test can be described thus: NOX4-dependent H2O2 signal modulators, primary screen, NOX inhibitor project, cell-based, HEK293-NOX4, tetracycline-induced, Amplex Red fluorescence (AID 1160). The settings on record: 45 min, higher = more signal, called active from +8 up or from −8 down.
NADPH oxidase 4 (Homo sapiens), sequence (Q9NPH5 whole entry, looked up): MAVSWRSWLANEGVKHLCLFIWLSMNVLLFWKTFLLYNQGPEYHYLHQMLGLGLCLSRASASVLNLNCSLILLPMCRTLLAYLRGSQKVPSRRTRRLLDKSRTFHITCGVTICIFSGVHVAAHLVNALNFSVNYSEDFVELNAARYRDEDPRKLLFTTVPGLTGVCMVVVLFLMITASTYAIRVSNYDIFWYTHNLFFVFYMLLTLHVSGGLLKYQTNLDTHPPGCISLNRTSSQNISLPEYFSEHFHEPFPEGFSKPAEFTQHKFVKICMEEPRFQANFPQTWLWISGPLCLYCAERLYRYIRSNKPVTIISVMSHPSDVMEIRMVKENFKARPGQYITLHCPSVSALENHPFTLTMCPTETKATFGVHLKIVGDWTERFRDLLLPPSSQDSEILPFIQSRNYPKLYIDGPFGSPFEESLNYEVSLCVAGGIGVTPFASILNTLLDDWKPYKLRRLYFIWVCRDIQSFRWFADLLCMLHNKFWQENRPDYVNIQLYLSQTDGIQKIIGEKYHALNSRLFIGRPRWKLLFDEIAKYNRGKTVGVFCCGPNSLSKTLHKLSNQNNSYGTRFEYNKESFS
Test [20] concerns the target NADPH oxidase 5 (Homo sapiens) (UniProt Q96PH1). The test can be described thus: NOX5-dependent H2O2 signal modulators, primary screen, NOX inhibitor project, cell-based, HEK293-NOX5, Amplex Red fluorescence (AID 1161). The settings on record: HEK293-NOX5, ionomycin, 45 min, higher = more signal.

Active and inactive are the calls of the source. Unless noted, how the calls were made is not given here.

Streptavidin (Streptomyces avidinii), sequence (P22629 whole entry, looked up): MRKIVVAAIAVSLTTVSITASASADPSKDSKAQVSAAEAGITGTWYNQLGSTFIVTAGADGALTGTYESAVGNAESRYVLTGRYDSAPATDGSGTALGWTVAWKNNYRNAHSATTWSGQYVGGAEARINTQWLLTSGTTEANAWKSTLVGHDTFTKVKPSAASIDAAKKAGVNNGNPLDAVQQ
NADPH oxidase 5 (Homo sapiens), sequence (Q96PH1 whole entry, looked up): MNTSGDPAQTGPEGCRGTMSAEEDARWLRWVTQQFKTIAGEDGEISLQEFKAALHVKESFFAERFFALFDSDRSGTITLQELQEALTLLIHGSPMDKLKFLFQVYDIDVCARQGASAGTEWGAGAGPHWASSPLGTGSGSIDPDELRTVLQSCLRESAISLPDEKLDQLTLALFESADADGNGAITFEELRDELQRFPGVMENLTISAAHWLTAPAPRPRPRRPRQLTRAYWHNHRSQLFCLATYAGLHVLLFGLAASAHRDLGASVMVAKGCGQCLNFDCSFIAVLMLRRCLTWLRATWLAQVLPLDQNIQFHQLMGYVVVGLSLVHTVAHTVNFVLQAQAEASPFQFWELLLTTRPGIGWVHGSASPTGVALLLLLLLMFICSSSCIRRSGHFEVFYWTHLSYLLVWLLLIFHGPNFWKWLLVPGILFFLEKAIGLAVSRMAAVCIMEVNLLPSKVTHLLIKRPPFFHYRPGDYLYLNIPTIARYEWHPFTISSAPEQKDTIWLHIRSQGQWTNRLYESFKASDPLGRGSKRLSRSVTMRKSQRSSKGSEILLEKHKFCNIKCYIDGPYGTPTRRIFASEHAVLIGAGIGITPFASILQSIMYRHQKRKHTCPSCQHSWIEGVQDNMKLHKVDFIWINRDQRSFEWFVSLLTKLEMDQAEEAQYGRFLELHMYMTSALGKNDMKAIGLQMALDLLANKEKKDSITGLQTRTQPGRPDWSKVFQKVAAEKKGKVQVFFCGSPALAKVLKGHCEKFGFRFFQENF
NADPH oxidase 2 (Homo sapiens), sequence (P04839 whole entry, looked up): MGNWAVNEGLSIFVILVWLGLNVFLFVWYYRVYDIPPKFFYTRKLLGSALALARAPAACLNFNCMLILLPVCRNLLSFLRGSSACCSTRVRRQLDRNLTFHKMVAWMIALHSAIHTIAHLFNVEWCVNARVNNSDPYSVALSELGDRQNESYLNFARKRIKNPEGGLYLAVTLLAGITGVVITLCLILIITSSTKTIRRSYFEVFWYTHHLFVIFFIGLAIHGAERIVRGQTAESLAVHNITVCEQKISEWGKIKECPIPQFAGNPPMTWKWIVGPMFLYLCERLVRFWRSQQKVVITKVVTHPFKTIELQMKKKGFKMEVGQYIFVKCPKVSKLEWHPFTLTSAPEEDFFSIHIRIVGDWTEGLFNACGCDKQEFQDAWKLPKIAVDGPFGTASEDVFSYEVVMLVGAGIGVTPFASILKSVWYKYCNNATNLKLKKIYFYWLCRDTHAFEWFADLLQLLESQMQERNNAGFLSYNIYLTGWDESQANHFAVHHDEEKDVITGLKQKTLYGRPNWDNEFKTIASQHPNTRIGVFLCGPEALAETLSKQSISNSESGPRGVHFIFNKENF

On to `CCOC(=O)C[C@H]1[C@H](OC(=O)Cc2ccc3c(c2)OCO3)[C@@H](NC(=O)C2CCCCC2)c2cc(OCCCO)ccc2N1C(=O)c1ccccc1`, for which the composite z-score is -0.0729 in [1]; 0.584 in test [6]; -0.0313 in [7]; -0.0429 in test [8]; 0.0914 in test [9]; 0.0725 in test [10]. Besides, the composite z-score in [12] is -0.06. The z-score in test [2] was -0.0136 (inactive); in test [3], -1.38 (inactive); in test [4], 2.82 (inactive); in test [5] it was -1.27 (inactive); in [11] it was 2.81 (inactive); in [13], 1.27 (inactive). The z-score was 0.569 (inactive) in test [14]; -0.481 (inactive) in test [15]; 0.0872 (inactive) in [16]; 0.524 in test [17]; -0.233 (inactive) in test [18]; 0.636 (inactive) in [19]. The z-score in [20] was -0.206.

In the case of `CC(CO)N1C(=O)[C@]2(C)C3C(=O)OCCC/C=C\[C@H]3OC23C=CCN(c2ccc(Cl)cc2)C(=O)[C@@H]13` (stereo not given in full), the composite z-score is -0.313 in test [1]; -0.741 in test [6]; -0.316 in test [7]; -0.775 in test [8]; -0.734 in [9]; 0.0223 in test [10]. In test [12], this compound yielded a composite z-score of -0.062. The z-score was 0.612 (inactive) in test [2]; -1.53 (inactive) in test [3]; 0.187 (inactive) in test [4]; -0.592 (inactive) in [5]; 0.79 (inactive) in test [11]; 0.423 (inactive) in [13]. The z-score in test [14] was 0.576 (inactive); in test [15] it was 1.94 (inactive); in test [16], 0.5 (inactive); in [17] it was -0.021; in [18] it was 1.25 (inactive); in test [19], -0.0121 (inactive). Further, in [20], the z-score came to 1.33.

For the compound `O=C1N(CCS(=O)(=O)c2ccccc2)c2ccccc2[C@H]2OC(c3ccc(OCCCO)cc3)=N[C@@]12Cc1ccccc1`, the composite z-score amounted to 0.636 in [1]; 0.274 in test [6]; 0.397 in test [7]; 1.08 in test [8]; 1.07 in test [9]; 1.74 in test [10]. In test [12], this compound returned a composite z-score of 0.253. Also, the z-score in test [2] is -3.51 (inactive); in [3], 0.582 (inactive); in [4] it was 5.87 (inactive); in test [5], -1.86 (inactive); in test [11], -1.05 (inactive); in test [13], 31.2 (active). Moreover, the z-score is 27.5 (active) in test [14]; 3.08 (inactive) in test [15]; 6.96 (inactive) in [16]; 0.468 in [17]; -1.85 (inactive) in test [18]; 1.07 (inactive) in [19]. The same compound displayed a z-score in test [20] of -0.191.

As for `[N-]=[N+]=Nc1ccccc1C[C@@]1(C(=O)N2CCOCC2)N=C(c2ccc(OCCCO)cc2)O[C@@H]1c1ccccc1`, the composite z-score in test [1] was 1.21; in test [6], 0.269; in test [7] it was -0.135; in test [8] it was 0.156; in test [9], 0.53; in test [10] it was -0.227. For the same compound, the composite z-score in [12] is -0.88. Moreover, the z-score is -4.54 (inactive) in [2]; 0.83 (inactive) in test [3]; 1.64 (inactive) in test [4]; -0.197 (inactive) in test [5]; 0.345 (inactive) in test [11]; 28.5 (active) in test [13]. For the same compound, the z-score in test [14] is 23.8 (active); in [15], 3.6 (inactive); in test [16], 2.07 (inactive); in test [17] it was -0.0419; in [18] it was 0.437 (inactive); in test [19], 0.265 (inactive). For the same compound, in test [20], the z-score was -1.66.

For the compound `[N-]=[N+]=Nc1ccccc1[C@H]1OC(c2ccc(OCCCO)cc2)=N[C@@]1(Cc1ccccc1)C(=O)NCCN1CCOCC1`, the composite z-score in test [1] came to 1.47; in [6] it was 1.32; in test [7], 0.936; in test [8], 0.596; in test [9], 0.0723; in test [10], 1.44. The compound further showed a composite z-score in [12] of 0.31. Besides, the z-score is -3.37 (inactive) in [2]; -0.395 (inactive) in [3]; -0.697 (inactive) in test [4]; -1.62 (inactive) in test [5]; 0.378 (inactive) in test [11]; 33.5 (active) in test [13]. Also, the z-score is 30.9 (active) in test [14]; 2.73 (inactive) in test [15]; 8.84 (active) in [16]; 0.138 in test [17]; -1 (inactive) in test [18]; 0.585 (inactive) in test [19]. Further, the z-score in test [20] was 1.57.

For the compound `CCCCCN1CC=CC23O[C@@H]4C=CCCOC(=O)C4[C@H]2C(=O)N(CCCCCCO)[C@@H]3C1=O` (stereo not given in full), the composite z-score in test [1] is -0.296; in test [6], -0.943; in test [7] it was -0.263; in test [8] it was 1.13; in [9], 2.1; in test [10], 0.0725. For the same compound, the composite z-score in test [12] is -0.324. Moreover, the z-score in [2] was -0.181 (inactive); in [3], -0.00872 (inactive); in test [4] it was -1.03 (inactive); in [5], -0.215 (inactive); in [11], 0.457 (inactive); in test [13], 1.07 (inactive). The z-score was 0.705 (inactive) in [14]; 1.01 (inactive) in test [15]; 0.407 (inactive) in [16]; 1.59 in test [17]; 1.27 (inactive) in test [18]; -0.0418 (inactive) in test [19]. In test [20], this compound gave a z-score of 2.08.

With `COCCOC(=O)N1C(=O)[C@@]2(c3ccccc31)[C@H](C(=O)NC[C@H](O)c1ccccc1)[C@H]1C(=O)O[C@H](c3ccccc3)[C@H](c3ccccc3)N1[C@@H]2c1ccc(O)cc1`, the composite z-score in test [1] was 0.852; in test [6], 1.09; in test [7], 0.106; in test [8] it was 0.877; in [9], 0.383; in test [10], 1.74. In addition, the composite z-score in test [12] is -0.671. Also, the z-score in test [2] was -1.98 (inactive); in [3], -0.193 (inactive); in test [4] it was 0.155 (inactive); in test [5], 2.34 (inactive); in test [11] it was 0.503 (inactive); in [13] it was 1.89 (inactive). Also, the z-score in test [14] was 0.74 (inactive); in test [15], -0.0724 (inactive); in [16], 0.786 (inactive); in test [17], 0.315; in test [18] it was 1.22 (inactive); in [19] it was 0.4 (inactive). Also, in test [20], the z-score was found to be 0.855.

With `CCCNC(=O)[C@@H]1c2ccccc2C(=O)N(Cc2ccc(OC(F)(F)F)cc2)[C@H]1c1ccc(CO)cc1`, the composite z-score in [1] is 0.474; in [6], -0.127; in test [7], -0.0963; in test [8], 0.0008; in test [9], -0.424; in [10], 0.346. In test [12], this compound showed a composite z-score of -0.0099. The z-score in test [2] is -0.88 (inactive); in test [3], 0.256 (inactive); in test [4], -0.322 (inactive); in [5], -0.283 (inactive); in test [11], 0.52 (inactive); in test [13], 1.23 (inactive). The z-score in test [14] is -0.146 (inactive); in test [15], 1.03 (inactive); in test [16], -0.406 (inactive); in test [17], 0.289; in test [18], -0.62 (inactive); in test [19] it was 0.184 (inactive). In test [20], the z-score turned out to be 1.75.
